Screens deposited in PubChem BioAssay by National Center for Advancing Translational Sciences (NCATS).
Pf Dd2 growth – blocks in vitro growth of P. falciparum Dd2. P. falciparum Dd2 growth, SYBR Green, 72 h. Potency, µM (doses to about 28.9 µM), without a hit: at the top dose activity, negative = inhibition, most hits filed as inhibitors. AID 1347417. 120,000 compounds, 4.3% hits; active means well fitted inhibition curve with a large enough effect;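 further: plate controls were DMSO vehicle for no effect and reference drug for full effect; nearly all actives have a fitted effect of over 65% in size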
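Readout: SYBR Green fluorescence, 485 nm excitation, 535 nm emission, after ~16 h lysis at 37C. Before that, Dd2-infected red cells (2.5% hematocrit) grew 72 h with compound, 29 uM top final concentration.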
The depositor's hits bear a star; i = inactive; [ ] = another dose, or the depositor's remark. Only a selection was taken, and hits are over-represented in it overall. Potency means the concentration at half of the fitted maximal effect.

SMILES	Pf Dd2 growth
COC1CCOC2(CCN(C(=O)COc3ccc(C)cc3)CC2)C1 (stereo not drawn)	-45.6%
O=C1NCCCCCCN(S(=O)(=O)c2cccc(F)c2)[C@H]2CCC[C@@H]12	-1.1%
CCc1nnc(CN2CCC(N3CCCC(C(=O)N4CCOCC4)C3)CC2)o1 (stereo not drawn)	6.1%
CCOc1ccc(Cl)cc1CN(C)Cc1cc2n(n1)CCCNC2	5.62µM*
COc1ccc(-c2ccccc2NC(=O)C2CCCN2S(C)(=O)=O)cc1 (stereo not drawn)	-6.1%
COc1ccccc1C(O)c1nc(Nc2cccc(F)c2)n[nH]1 (stereo not drawn)	i
COc1ccc(CC(=O)NCCc2sc(-c3ccc(Cl)cc3)nc2C)cc1OC	i
Cc1cc(NC(=O)c2ccc3c(c2)N(C)C2CCCCCN2C3=O)ccc1Cl (stereo not drawn)	i
O=C1NCc2ccccc2CC12CCN(Cc1ccncc1Cl)C2 (stereo not drawn)	10.4%
Cc1cc(C(F)(F)F)nn1CC(=O)N1CCCCCCNC(=O)CC1	-16.6%
CC(C)c1ccc(NC(=O)C2CCN(C(=O)c3ccc(F)cc3)CC2)cc1	19.4%
O=C(c1ccc(F)cc1)N1CCC(Oc2cccnc2)C1 (stereo not drawn)	12.2%
Cc1noc2c(NCCc3ccccn3)cc(-c3ccc(Cl)cc3)nc12	-0.1%[44.1 µM]
COc1cccc(N2CCN(C(=O)c3cccn3-c3nnc(N4CCCCC4)s3)CC2)c1	i
O=C(O)CCC(=O)N1Cc2ccccc2CC2(CCCN2Cc2ccncc2)C1 (stereo not drawn)	4.2%
COc1ccc2nc(C[C@@H]3C[C@@H](C(C)C)[C@H](CNC(=O)C4CCCCC4)C=C3C)[nH]c2c1	12.6µM*
CS(=O)(=O)N1CCC(C2CCN(C(=O)c3cn[nH]c3)C2)CC1 (stereo not drawn)	-8.4%
Cc1noc(C)c1Cc1ccc(C(=O)NC2CCc3nnc(C)n3CC2)o1 (stereo not drawn)	1.7%
COc1ccc(CCC(=O)N2CCC(N3C(=O)C(O)C34CCCCC4)CC2)cc1 (stereo not drawn)	-10.9%
Cc1c(C(=O)OCCOc2ccccc2)[nH]c2c1C(=O)CC(c1ccc(C(C)(C)C)cc1)C2 (stereo not drawn)	3.98µM*
CCCSc1nnc2n(-c3ccc(OC)cc3)c(=O)c3c4c(sc3n12)COC(C(C)C)C4 (stereo not drawn)	10µM*
COc1ccc(NC(=O)CN2C(=O)C(c3ccccc3)=NC23CCCCC3)cc1	i
CCOC(=O)c1c(C)sc(-c2c(-c3cc(C)ccc3C)[nH]c3c2c(=O)n(C)c(=O)n3C)c1O	10µM*
Cc1nc(CCNC(=O)CC2COCCN2C(=O)c2ccsc2)no1 (stereo not drawn)	-15.9%
CCOCCn1c(=O)[nH]c2cc(C(=O)NCCc3scnc3C)ccc21	1.1%
SMILES	Pf Dd2 growth
FC(F)(F)CN1C2CCC1CN(c1nccc(Nc3ccccc3Cl)n1)C2	8.91µM*
COc1ccc(N2CCN(C(=O)c3c(C)nn(-c4ccc(F)cc4)c3-n3cccc3)CC2)cc1	10.4%
Oc1ccc(-c2nc(C3CC3)nc3c2CCN(Cc2ccc(F)cc2)CC3)cc1	3.98µM*
CO[C@H]1C(=O)N(C(C)C)[C@H]1C1CCN(C(=O)C2CC2)CC1	29.1%
CN1C(=O)c2cccn2CC1CNC(=O)NCCc1ccccc1 (stereo not drawn)	-0.1%
CCN1c2cc(C(=O)Nc3ccc(OC)cc3)ccc2C(=O)N2CCCCCC21 (stereo not drawn)	i
O=C(NC1CCCC1)c1ccc2c(=O)n(Cc3ccccc3)c(SCc3ccc([N+](=O)[O-])cc3)nc2c1	3.16µM*
Cc1cc(N2CCCCC2)nc2ccc(NC(=O)CCC(=O)N3CCN(c4cccc(Cl)c4)CC3)cc12	11.2µM*
CN(Cc1ccccc1)C(=O)CSc1c2c(nc3ccc(Cl)cc13)CCCC2	-19.2%
CS(=O)(=O)c1ccc(CN2CCOC[C@H]2c2ncc(-c3ccc(F)cc3F)[nH]2)cc1	-28.7%[44.1 µM]
COCCO[C@H]1C(=O)N(C2CCN(C(=O)CCn3cccn3)CC2)[C@H]1c1ccncc1	26.5%
O=C1CC2CCN(C(=O)c3ccc(C(F)(F)F)cc3)CC2CCN1 (stereo not drawn)	15.9%
COc1cccc(CNCCSc2nnnn2C)c1OCc1ccc(F)cc1	-6.8%
COc1cccc(CC(=O)N2CCCCCCNC(=O)CC2)c1	-14.6%
CNC(=O)CN1CCCCC1C(=O)Nc1cccc(-c2cccc(OC)c2)c1 (stereo not drawn)	i
COc1cccc(N2C(=O)NC(=NC3CCCCC3)C23CCN([S+](C)(=O)[O-])C3)c1 (stereo not drawn)	8.9%
CC(C)CNC(=O)c1cc(C2CC2)nc2c1c(C1CCCN1)nn2-c1ccccc1 (stereo not drawn)	4.47µM*
CCSc1nn(CC(=O)Nc2ccc(C(=O)OC)cc2)c(N)c1S(=O)(=O)c1ccc(C)cc1	-14.6%
Cc1nn(-c2ccc(F)cc2)c(Oc2ccc(F)cc2F)c1CCC(=O)NCc1ccco1	i
CNC(=O)[C@@H]1C[C@@H](O)CN1C1CCN(C(=O)Cc2cccc(C)c2)CC1	18.9%
Cc1ncc2n1C(=O)N(C1CCN(Cc3ccncc3)CC1)C2	30.3%[44.1 µM]
Cc1ccc2c(=O)cc(C(=O)Nc3ccc(S(=O)(=O)N4CCCC(C)C4)cc3)oc2c1C (stereo not drawn)	35.6%
CC1=C[C@@H](CNCc2ccc(C#N)cc2)[C@H](C(C)C)C[C@H]1Cc1nnc(-c2cccnc2)o1	-18.8%
O=C([C@@H]1C[C@H](Oc2cccnc2)CN1S(=O)(=O)Cc1ccccc1F)N1CCCC1	34.5%
COc1ccccc1-c1nnc2n1C(C(=O)NCc1ccc(F)cc1)CC2 (stereo not drawn)	3.98µM*
SMILES	Pf Dd2 growth
Cc1ccc(C2Cn3nnc(-c4noc(-c5ccoc5)n4)c3CO2)cc1 (stereo not drawn)	i
CCOC(=O)C1=C(C)N=C2SC=C(CC(=O)N3CCCC3)N2C1c1cccc(F)c1 (stereo not drawn)	i
COCCC1(NC(=O)c2ccoc2)CCN(CC2CC2)CC1	-27.9%
CCCCCC(=O)N[C@H]1C[C@@H](Cc2cc(COc3ccccc3)on2)C1(C)C	11.2µM*
COc1ccc(-c2nnc(C[C@@H]3C[C@@H](C(C)C)[C@H](CN(C)CCC#N)C=C3C)o2)cc1	7.94µM*
CCOc1ccccc1CN1CCC2(CCN(C(=O)Cc3ccc(F)cc3)CC2)Oc2ccccc21	8.91µM*
Cc1ccccc1NC1CCn2c(nc(C)c2C(=O)Nc2ccccc2)C1 (stereo not drawn)	i
CSc1nn(CC(=O)Nc2ccccc2F)c(N)c1S(=O)(=O)c1ccccc1	11.5%
Cn1cnc(S(=O)(=O)N2CCC(CC(=O)NCc3ccccc3)C2)c1 (stereo not drawn)	76.6%
COc1ccc(-c2cc(N3CCCC(NC(=O)c4cc(C)ccc4C)C3)n[nH]2)cc1 (stereo not drawn)	-6.5%
COc1ccc(CN2CCOC[C@H](Oc3cccc(C)n3)C2)cc1	i
COc1ccc(C(=O)NCC2CCN(c3cnn(C)c(=O)c3)C2)c(OC)n1 (stereo not drawn)	-2.8%
